A selection: hits, their analogues and other compounds. The true share with any hit is near 0.85%.
Chronic BCR inh = blocks chronic active B-cell receptor signaling | ABC-DLBCL IkBa-CBG/CBR reporter, luminescence ratio, 4 h | Potency, µM (top dose mostly 46.1 µM), actives largely listed as inhibitors | 0.05% of 340,000 active; active = well fitted inhibition curve with a large enough effect in the signal ratio, with a control signal flat, not every such curve was filed as active; inconclusive = small, poorly fitted or top-dose-only effect, or effect the other way, or a change in a side signal; the % refers to the signal ratio
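Compounds up to 46 uM were incubated four hours with TMD8 cells whose green CBG68 luciferase is fused to IkappaBalpha; red CBR luminescence normalised the signal, and concentration-effect curves were fitted to fusion, red and ratio data.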
TSHR antagonist = antagonists of human thyroid stimulating hormone receptor. TSHR-expressing cells, TSH-stimulated cAMP HTRF, 2 h; active compounds read low. activity change, negative = inhibition, % at 11.5 µM. 0.2% of 330,000 active. AID 504810;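 active = activity change below a set negative limit, meaning inhibition stronger than a set level, cut at about -70% in these data; inconclusive = activity change between two set negative limits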
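Inhibition of cAMP made by TSHR-expressing cells under TSH stimulation (4nM final, EC80; 2 h, 37 deg C) is quantified with a one-step lysis HTRF kit, anti-cAMP cryptate versus cAMP-d2.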
CtBP-E1A blk = inhibitors of CtBP/E1A interaction | AlphaScreen GST-E1A/His-CtBP binding, 1536-well; active compounds read low | activity change, % (no concentration beside the values) | 0.49% of 340,000 active | AID 651724
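In 5 uL wells, 23 nL compound meets equimolar GST-E1A and His-CtBP (5X stock 125 nM each) for 2 h, 37 °C. Beads (5X, 50 ug/mL) then 1 h, 37 °C, dark.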
Six1-Eya2 blk = inhibitors of human Six1/Eya2 interaction; Q15475+O00167; AlphaScreen GST-Six1/His-Eya2 binding, biochemical; active compounds read low; activity change, % (no concentration beside the values); 0.56% of 360,000 active; AID 651725
Target sequence (O00167 whole entry, looked up): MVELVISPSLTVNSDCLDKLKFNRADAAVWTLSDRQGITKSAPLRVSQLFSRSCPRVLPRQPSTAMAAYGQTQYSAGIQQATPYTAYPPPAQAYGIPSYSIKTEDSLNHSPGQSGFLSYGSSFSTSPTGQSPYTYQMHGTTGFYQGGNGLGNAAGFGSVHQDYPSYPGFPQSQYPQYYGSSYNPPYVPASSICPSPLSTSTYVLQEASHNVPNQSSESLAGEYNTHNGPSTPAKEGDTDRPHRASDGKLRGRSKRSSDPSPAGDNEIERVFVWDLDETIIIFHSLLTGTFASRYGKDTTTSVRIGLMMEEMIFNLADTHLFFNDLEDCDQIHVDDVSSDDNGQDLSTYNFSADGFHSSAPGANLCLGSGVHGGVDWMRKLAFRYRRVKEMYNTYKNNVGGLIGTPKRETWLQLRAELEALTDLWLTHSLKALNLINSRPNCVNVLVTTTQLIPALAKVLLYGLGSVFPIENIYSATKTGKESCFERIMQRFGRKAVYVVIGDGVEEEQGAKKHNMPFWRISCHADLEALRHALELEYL
Target sequence (Q15475 whole entry, looked up): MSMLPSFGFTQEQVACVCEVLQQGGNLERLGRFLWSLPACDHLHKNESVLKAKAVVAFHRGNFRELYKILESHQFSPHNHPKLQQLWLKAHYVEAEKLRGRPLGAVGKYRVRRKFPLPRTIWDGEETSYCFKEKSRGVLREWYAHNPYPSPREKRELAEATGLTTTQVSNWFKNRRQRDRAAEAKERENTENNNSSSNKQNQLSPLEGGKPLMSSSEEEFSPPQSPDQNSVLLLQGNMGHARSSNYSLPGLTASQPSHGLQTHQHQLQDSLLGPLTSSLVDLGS
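GST-Six1 + His-Eya2 (5X stock: 250/500 nM); Tris pH 8.0, 300 mM NaCl, 0.05% BSA, 0.02% Tween 20; GSH donor/Ni acceptor beads; 1 h 37 °C dark; AlphaScreen readout.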
S-ASM inh = human S-ASM enzyme inhibition. placental ASM, HMU-PC fluorogenic substrate, 60 min. P17405. 0.006% of 340,000 active. Potency, µM (top dose mostly 57.5 µM), actives largely listed as inhibitors; active = well fitted inhibition curve with a large enough effect; inconclusive = small, poorly fitted or top-dose-only effect; inactive = no such curve, though single readings can be large or run the other way
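HMU-PC0 cleavage (9 uM final) by human placental ASM, 60 min at 37 °C following 10 min compound exposure at RT; stopped at pH 10, fluorescence Ex 386/Em 447 nm.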
Hits are given with their value; i = inactive; ? = inconclusive; nt = no result shown. Cut-off read from the data, not from the text of the source, unless noted: active = activity change below about -65%; inconclusive = mostly about -30% to -63%; inactive = weaker than that.

SMILES	Chronic BCR inh	TSHR antagonist	CtBP-E1A blk	Six1-Eya2 blk	S-ASM inh
Cc1ccc(NC(=O)Nc2nnc(SCC(=O)N(C(C)C)C(C)C)s2)cc1	i	nt	nt	nt	nt
COc1ccc(NC(=O)c2c(NCc3ccc(OC)c(OC)c3OC)sc3c2CCC3)c(OC)c1	i	nt	nt	nt	nt
O=C(NCC(=O)N1CCCC1)NN=Cc1ccccc1O	nt	nt	-77.1	?	nt
O=C(N/N=C/c1cc([N+](=O)[O-])ccc1O)C12CC3CC(CC(C3)C1)C2	i	i	i	i	i
O=C(Nc1ccc(Cl)cc1Cl)c1cc(S(=O)(=O)N2CCC3(CC2)OCCO3)ccc1F	i	nt	nt	nt	nt
CCCOc1ccc(C2C(=O)N(C3CCCCCC3)CC(=O)N2C(C)C)cc1OC (stereo not drawn)	i	nt	nt	nt	nt
COc1cccc(/C=N/Nc2nc3ccccc3n3cnnc23)c1O	?	i	-92.7	-86.8	i
C/C(=N\NC(=O)c1cc(-c2cccs2)nc2ccccc12)c1ccccn1	?	i	-86	-82	i
CCCOc1ccc(C2C3=C(Nc4nc(N)[nH]c(=O)c42)c2ccccc2C3=O)cc1 (stereo not drawn)	i	i	nt	?	i
CCN(CC)c1ccc(Nc2nc(N3CCOCC3)c3ccccc3n2)cc1	?	i	-78	-81	i
CCN1C(=O)C(Cc2nc3ccccc3c(=O)n2C)c2cc(C)ccc21 (stereo not drawn)	i	nt	nt	nt	nt
Cc1ccccc1C(=O)N/N=C/c1ccc([N+](=O)[O-])s1	?	i	i	i	i
Oc1c(N=Nc2ccc(F)cc2)ccc2ccccc12	i	i	-76	?	i
Cc1ccc(/C=N/Nc2nncc(-c3ccccc3)n2)o1	?	i	i	i	i
CCN(CC)c1ccc(C(NC(=O)C(C)C)c2ccc3cccnc3c2O)cc1 (stereo not drawn)	nt	nt	?	-71.9	nt
Cc1cc([N+](=O)[O-])nn1Cc1ccc(C(=O)N/N=C/c2ccc(O)cc2O)cc1	?	i	?	-88.5	i
COc1cccc(N=Nc2ccc3ccccc3c2O)c1	?	i	nt	-82	i
COc1ccc2nc(/N=C\N(C)C)sc2c1	i	i	i	i	i
COc1ccc(C(=S)N2CCOCC2)cc1OC(=O)c1ccccc1Cl	i	i	i	i	i
COc1ccc(C)cc1S(=O)(=O)NCC(c1cccs1)S(=O)(=O)c1ccc(C)cc1 (stereo not drawn)	i	nt	nt	nt	nt
N#CC(=C(\N)Sc1ccccc1N)/C(C#N)=C(/N)Sc1ccccc1N	nt	i	nt	nt	nt
CCN1/C(=C2\C(=O)N(C)C(=S)N2C)C=Cc2ccccc21	?	i	i	?	i
Nc1nnc(CC(=O)N/N=C\c2cc([N+](=O)[O-])ccc2O)s1	i	i	-90.5	-92.2	i
O=c1oc2ccccc2c(O)c1Sc1c(O)c2ccccc2oc1=O	nt	nt	-83.4	-73.6	?
O=S1(=O)N=C(N(CCO)/N=C/c2ccncc2)c2ccccc21	i	i	-78	-80	i
SMILES	Chronic BCR inh	TSHR antagonist	CtBP-E1A blk	Six1-Eya2 blk	S-ASM inh
O=C(CCOc1ccccc1)N(Cc1cccnc1)c1nc2c(F)cc(F)cc2s1	i	nt	nt	nt	nt
O=c1[nH]c(=S)[nH]c2c1CN(Cc1ccc(F)cc1)CC2	i	-138.7	nt	i	i
Cc1cc([N+](=O)[O-])nn1CC(=O)N/N=C/c1ccccc1O	i	i	?	-92.4	i
O=C(N/N=C/c1ccccn1)c1cc(-c2ccncc2)nc2ccccc12	?	i	-73	-72	i
O=[N+]([O-])c1ccccc1/C=N\N1CCN(c2ccccc2)CC1	i	i	nt	?	i
CC(C)CCNC(=O)Cc1ccc(Nc2nc(=S)[nH]c3ccccc23)cc1	i	i	i	-85.8	i
COc1ccc(NC(=S)N2CCCN(Cc3cccc(Cl)c3)C2)cc1	i	i	i	i	i
Cc1cc(C)cc(-n2cnc3cc(C(=O)NC4CCCCCC4)ccc32)c1	i	nt	nt	nt	nt
Cc1cccc(C(c2sc3nc(-c4ccco4)nn3c2O)N2CCN(c3ccccc3)CC2)c1 (stereo not drawn)	i	nt	nt	nt	nt
Fc1cccc(CNc2ncnc3ccc(-c4cccnc4)cc23)c1	?	i	nt	nt	nt
Cc1ccc(-c2nnc3ccc(SCC(=O)Nc4cc(C)on4)nn23)cc1	?	i	i	i	i
Oc1c(C(c2ccc(Cl)cc2)N2CCC3(CC2)OCCO3)sc2nc(-c3ccco3)nn12 (stereo not drawn)	i	nt	nt	nt	nt
CCCN1C(=O)/C(=C2/C=Cc3ccccc3N2CC)SC1=S	?	i	-76	-76	i
COc1cccc(-c2coc3c(C)c4oc(=O)c(CCC(=O)O)c(C)c4cc23)c1	?	i	-88	?	i
NC(COCc1ccccc1)c1csc(Nc2ccccn2)n1 (stereo not drawn)	nt	nt	-90	-89	nt
O=c1n(Cc2ccc(F)cc2Cl)c2ccccc2c2nc(-c3ccccc3)nn12	i	nt	nt	nt	nt
Cc1ccc(C2=NN(CC(=O)NC(C)c3ccccc3)C(=O)CC2)cc1 (stereo not drawn)	i	nt	nt	nt	nt
O=C(O)CCS(=O)(=O)c1cccc2cccnc12	i	i	i	i	i
COc1cc(OC)c(C#N)c(S(=O)(=O)Cc2ccccc2)c1	i	i	i	i	i
S=c1[nH]nc(-c2ccccc2)n1C1C=CCCC1 (stereo not drawn)	?	-71	i	i	i
O=C(N/N=C/C(Cl)=C/c1ccc([N+](=O)[O-])cc1)C(=O)Nc1ccccc1C(=O)O	?	i	-91.6	i	i
COc1cccc2c(SCC(=O)N/N=C/c3ccc(O)c(O)c3)cc(C)nc12	i	i	-74	-71	i
O=C(CSc1cccc2cccnc12)N/N=C/c1ccc(F)cc1	i	i	?	-67	i
Cc1onc(-c2ccccc2Cl)c1C(=O)Oc1cc(N)n(S(=O)(=O)c2ccc(F)cc2)n1	?	i	?	-81	i
CC(C)NC(=O)c1sc(=S)n2c1[nH]c(=O)c1ccc(C(=O)NCCc3ccc(Cl)cc3)cc12	i	?	nt	i	i
CC(C)(C)CC(=O)Nc1nnc(C(F)(F)F)s1	i	i	i	i	i
COc1ccc(C(=O)Oc2cccc3cccnc23)cc1[N+](=O)[O-]	?	i	-72.4	-88.2	i
O=C(NCc1ccccc1F)C(=O)NCC(c1ccco1)S(=O)(=O)c1cccs1 (stereo not drawn)	i	nt	nt	nt	nt
COc1cccc(-c2coc3cc4oc(=O)c(CCC(=O)O)c(C)c4cc23)c1	?	i	-67	-77	i
NNc1nccc(Nc2ccccc2C(=O)O)n1	?	i	-66.8	-90.5	i
